Screening results as filed in PubChem.
Only a selection was taken, and hits are over-represented in it overall.
Tgondii IFNg: T. gondii growth inhibition with IFN-gamma, primary screen, cell-based. Toxoplasma gondii growth in IFN-gamma-treated host cells; hits give low values. activity change, negative = inhibition, % (test concentration not listed). hit rate 3.8% among 69,000; in the data active means activity change below about -70%, passing the limit was not always enough;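 further: host cells are HeLa cells infected with Toxoplasma gondii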
* = called active by the depositor; i = inactive; ! = a repeat was not active.

SMILES	Tgondii IFNg
C[C@@H]1O[C@@H](O[C@H]2C[C@@H](O)[C@]3(CO)C4C(CC[C@]3(O)C2)[C@@]2(O)CC[C@H](C3=CC(=O)OC3)[C@@]2(C)C[C@H]4O)[C@H](O)[C@H](O)[C@H]1O (stereo partly specified)	-78*
O=C(Nc1ccccc1C(F)(F)F)c1cc2cccnc2n(Cc2ccc(Cl)cc2)c1=O	38
CN(C)CCO[C@H]1C[C@@H]2CN(Cc3ccncc3)CCN2C1	-33
CN1C2CCC1CC(=NOC(=O)C1CCCCC1)C2	11
CCOCC(=O)N1C[C@@H]2CCN(Cc3c(C)noc3C)C[C@H]2C1	-46
C[C@]12CCC3C(CC[C@]4(O)C[C@@H](O)CC[C@]34C=O)[C@@]1(O)CCC2C1=CC(=O)OC1 (stereo partly specified)	-84*!
CCCSc1ncc(CN2CCN3CCN(C)CC3C2)cn1 (stereo unspecified)	36
C[C@]12CC[C@@H]3c4ccc(O)c(O)c4CC[C@H]3[C@@H]1CC[C@@H]2O	35
CC[C@@]1(O)C(=O)OCc2c1cc1n(c2=O)Cc2cc3ccccc3nc2-1	-88*
O=C(NC1CCCC1)N1CC[C@H]2[C@@H]1CCN2Cc1ccccn1	301
Cc1ccccc1NC(=O)c1c(O)c2cccnc2n(Cc2ccccc2)c1=O	84
CCCCCCC(=O)O[C@H]1CC[C@H]2[C@@H]3CCC4=CC(=O)CC[C@]4(C)[C@H]3CC[C@]12C	-75*
C[C@H]1CCCC(=O)CCC/C=C/c2cc(O)cc(O)c2C(=O)O1	-4
CCC(=O)N1CCC2(CC1)C(=O)N(Cc1cccnc1)CCN2C	-2
CC1(C)C(=O)[C@@H]2O[C@@H]2[C@@]2(C)C1C[C@@H](O)[C@]1(C)C2CC[C@@]2(C)[C@H](c3ccoc3)OC(=O)C3OC321 (stereo partly specified)	5
CC(=O)O[C@H]1C(=O)[C@@]2(C)C([C@H](OC(=O)c3ccccc3)[C@]3(O)C[C@H](O)C(C)=C1C3(C)C)[C@]1(OC(C)=O)CO[C@@H]1C[C@@H]2O (stereo partly specified)	-74*
Cc1ccc2[nH]cc(CN3C[C@H](N(C)C)C[C@H]3CO)c2c1	0
O=C(NCc1cccs1)c1c(O)c2cccnc2n(Cc2ccccc2)c1=O	-111*
CCN(CC)CCOC1CCC2(C)C(=CCC3C4CCC(=O)C4(C)CCC32)C1 (stereo unspecified)	-51
O=C(NCc1ccccc1)c1cc2cccnc2n(Cc2ccc(Cl)cc2)c1=O	-24
O=C(/C=C/c1ccc(Cl)cc1)C1C(=O)NC23CCCCC2C1c1ccccc1O3 (stereo unspecified)	12
CCC(=O)O[C@H]1CCC2C3CCC4=CC(=O)CC[C@]4(C)C3CC[C@@]21C (stereo partly specified)	-84*
C[C@@]12CC(O)CCN1CCc1ccccc12 (stereo partly specified)	2
Cc1cnc(C(=O)N2C[C@H]3CN(Cc4cccnc4)C[C@@H]3C2)cn1	-5
COc1cccc(NC(=O)c2cc3cccnc3n(Cc3ccc(Cl)cc3)c2=O)c1	230
SMILES	Tgondii IFNg
C/C1=C/C[C@@H](/C(C)=C/c2csc(C)n2)OC(=O)C[C@H](O)C(C)(C)C(=O)[C@H](C)[C@@H](O)[C@@H](C)CCC1	-60
O=C(Nc1cc(F)ccc1F)c1c(O)c2cccnc2n(Cc2ccccc2)c1=O	164
CC(C)COC1C2CCC1N(Cc1ccccn1)C2 (stereo unspecified)	64
COc1ccc(CCNC(=O)c2cc3cccnc3n(Cc3ccccc3)c2=O)cc1	21
Cc1ccc(N2CCO[C@H]3CN(Cc4ccccn4)C[C@@H]32)nn1	-6
COCCN1CCC2(CC1)CN(c1cccnc1)C(=O)CO2	118
CCOc1ccc(/C=C/C(=O)C2C(=O)NC34CCCCC3C2c2ccccc2O4)cc1OC (stereo unspecified)	-80*
C[C@@H]1C(=O)NC[C@H]2CN(CC3CC3)C[C@@H]21	7
O=C1CC[C@@]2(O)[C@H]3Cc4ccc(O)c5c4[C@@]2(CCN3CC2CC2)[C@H]1O5	-8
CCCN(CCC)C1CCc2ccc(O)cc2C1 (stereo unspecified)	-76*!
COc1ccccc1NC(=O)c1c(O)c2cccnc2n(Cc2ccccc2)c1=O	47
O=C1/C(=C/c2ccccc2)C[C@@]2(O)C3Cc4ccc(O)c5c4[C@@]2(CCN3CC2CC2)[C@H]1O5	-76*!
Cc1ccc(C(=O)N2CCN(C)C3(CCN(C)CC3)C2)c(=O)[nH]1	4
CCc1ccccc1NC(=O)c1c(O)c2cccnc2n(Cc2ccccc2)c1=O	-88*
Cc1ccc(/C=C/C(=O)C2C(=O)N(C)C34CCCCC3C2c2ccccc2O4)cc1 (stereo unspecified)	0
CC12CC[C@H]3[C@@H](CCC4(O)C[C@H](O)CCC34/C=N/NC(=O)Cc3ccccc3)C1(O)CCC2C1=CC(=O)OC1 (stereo partly specified)	-10
Cc1cccc(CN2CC[C@@H]3OCCN(S(=O)(=O)C4CC4)[C@@H]3C2)n1	-4
CN1CCN(Cc2cnn(C)c2)Cc2cccnc21	-2
CN1C[C@H]2CN(Cc3nccn3C)C[C@H]2C1=O	88
Cc1ccc(NC(=O)c2c(O)c3cccnc3n(Cc3ccccc3)c2=O)cc1F	30
Cc1ccc(NC(=O)c2c(O)c3cccnc3n(Cc3ccccc3)c2=O)cc1C	94
O=C(Nc1ccccc1Cl)c1cc2cccnc2n(Cc2ccc(F)cc2)c1=O	46
Oc1cc(Cl)ccc1Oc1ccc(Cl)cc1Cl	-87*
C[CH2][Hg][S]c1ccccc1C(=O)O	-73*!
CC(C)CCNC(=O)c1cc2cccnc2n(Cc2ccc(F)cc2)c1=O	-25
SMILES	Tgondii IFNg
COc1cccc(OC)c1OCC(=O)N1CCN(Cc2ccccn2)CC1	-10
CN(C)C(=O)N[C@H]1CNC2CCCOC21 (stereo partly specified)	94
Cc1cccnc1N1CC2(CCN(Cc3cccnc3)C2)C1	7
CC(NC(=O)c1c(O)c2cccnc2n(Cc2ccccc2)c1=O)c1ccc(F)cc1 (stereo unspecified)	-113*
O=C(Nc1ccccc1F)c1c(O)c2cccnc2n(Cc2ccccc2)c1=O	42
Cc1cc(Cl)ccc1OCC(=O)O	10
C[C@]1(O)CC[C@H]2[C@@H]3CCC4=CC(=O)CC[C@]4(C)[C@@]3(F)[C@@H](O)C[C@@]21C	12
Cn1ccnc1-c1ccc(N2C[C@@H]3C[C@@H](C2)c2cccc(=O)n2C3)nn1	-1
NS(=O)(=O)c1ccc(NC(=O)c2cc3cccnc3n(Cc3ccc(F)cc3)c2=O)cc1	5
O=C(Nc1ccc(F)c(Cl)c1)c1c(O)c2cccnc2n(Cc2ccccc2)c1=O	-27
COc1ncccc1CN1CCOCC2(CCC(CN(C)C)O2)C1 (stereo unspecified)	79
CC(C)CCCC1(C)C=Cc2c(O)c3c(c(CCC(C)C)c2O1)OC12C(CC4CC1C(C)(C)OC2(CCC(C)C(=O)O)C4O)C3=O (stereo unspecified)	4
CCc1ccc(NC(=O)c2c(O)c3cccnc3n(Cc3ccccc3)c2=O)cc1	30
